Results published in the supplement of paper PMC11732987, “Enantioselective OTUD7B fragment discovery through chemoproteomics screening and high-throughput optimisation” (Communications Chemistry, 2025).

Assays:
Assay in all cases: log2 ratio of Biotin-Ahx-Ub-VS probe labelling (fragment/DMSO); higher = less target engagement (more negative = stronger competition), active = hit call of the paper (q ≤ 0.05, log2 ratio ≤ -1)
Settings in all cases: compound concentration: 200 uM; treatment time: 3 h
USP42 = target: T1, USP42 (UniProt Q9H9J4)
T1 sequence (whole entry): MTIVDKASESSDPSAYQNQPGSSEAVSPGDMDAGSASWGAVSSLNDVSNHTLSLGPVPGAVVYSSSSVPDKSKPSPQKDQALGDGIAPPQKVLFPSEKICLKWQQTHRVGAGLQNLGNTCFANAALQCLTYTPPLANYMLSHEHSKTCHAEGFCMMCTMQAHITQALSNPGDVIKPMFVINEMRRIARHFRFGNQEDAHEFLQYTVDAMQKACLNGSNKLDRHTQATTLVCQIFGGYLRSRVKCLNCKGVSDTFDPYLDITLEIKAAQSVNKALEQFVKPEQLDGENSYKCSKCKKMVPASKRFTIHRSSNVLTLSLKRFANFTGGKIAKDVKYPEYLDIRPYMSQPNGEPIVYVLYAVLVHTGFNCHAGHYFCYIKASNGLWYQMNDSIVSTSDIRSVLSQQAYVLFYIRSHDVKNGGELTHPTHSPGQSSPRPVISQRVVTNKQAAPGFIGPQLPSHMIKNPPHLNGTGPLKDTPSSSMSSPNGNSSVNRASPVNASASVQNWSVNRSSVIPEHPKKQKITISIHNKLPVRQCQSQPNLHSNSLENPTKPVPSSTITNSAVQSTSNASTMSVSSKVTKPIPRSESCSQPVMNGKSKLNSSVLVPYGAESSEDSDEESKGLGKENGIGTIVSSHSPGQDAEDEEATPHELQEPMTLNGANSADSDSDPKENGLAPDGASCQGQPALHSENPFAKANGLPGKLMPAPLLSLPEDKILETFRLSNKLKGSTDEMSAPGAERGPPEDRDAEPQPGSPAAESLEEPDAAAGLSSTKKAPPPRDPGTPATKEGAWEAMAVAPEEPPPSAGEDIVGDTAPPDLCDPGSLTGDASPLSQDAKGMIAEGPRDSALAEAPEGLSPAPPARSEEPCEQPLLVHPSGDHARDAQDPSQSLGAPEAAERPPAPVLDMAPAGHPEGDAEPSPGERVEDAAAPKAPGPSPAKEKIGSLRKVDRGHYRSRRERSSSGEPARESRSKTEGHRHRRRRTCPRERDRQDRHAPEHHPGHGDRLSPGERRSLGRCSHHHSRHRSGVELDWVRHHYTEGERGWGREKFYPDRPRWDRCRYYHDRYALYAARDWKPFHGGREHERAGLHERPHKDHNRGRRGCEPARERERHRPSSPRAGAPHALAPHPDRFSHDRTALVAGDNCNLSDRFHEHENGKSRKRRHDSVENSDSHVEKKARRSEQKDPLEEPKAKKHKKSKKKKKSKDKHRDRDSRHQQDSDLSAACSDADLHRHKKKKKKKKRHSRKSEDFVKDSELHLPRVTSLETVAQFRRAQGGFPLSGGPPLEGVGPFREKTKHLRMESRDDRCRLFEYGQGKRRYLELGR
Summary of the method: (§1)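 HEK293T lysate, 495 µg per sample in Tris/CHAPS/IGEPAL buffer with protease inhibitors, was treated in triplicate with fragment at 200 µM or vehicle for 3 h and then with Biotin-Ahx-Ub-VS at 0.5 µM final for 1 h. Labelled DUBs were NeutrAvidin-enriched, digested with LysC and trypsin, and run by diaPASEF LC-MS/MS. Spectronaut label-free quantities were global-median-normalised, and values are average log2 fragment/vehicle ratios by unpaired t-test on proteins with ≥2 unique peptides.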

USP46 = USP46 (UniProt P62068)
Chain of USP46 (P62068 whole entry): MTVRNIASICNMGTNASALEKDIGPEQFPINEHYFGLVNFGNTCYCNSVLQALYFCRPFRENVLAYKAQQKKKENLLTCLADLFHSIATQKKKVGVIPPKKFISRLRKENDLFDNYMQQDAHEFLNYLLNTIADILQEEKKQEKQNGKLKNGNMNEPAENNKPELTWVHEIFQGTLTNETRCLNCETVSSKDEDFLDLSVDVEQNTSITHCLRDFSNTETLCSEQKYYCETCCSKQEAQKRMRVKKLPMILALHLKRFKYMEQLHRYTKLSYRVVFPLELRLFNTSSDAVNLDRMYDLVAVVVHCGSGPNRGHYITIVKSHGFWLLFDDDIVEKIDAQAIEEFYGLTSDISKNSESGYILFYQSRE
Summary of the method: as §1

USP47 = target: T2, USP47 (UniProt Q96K76)
T2 sequence (whole entry): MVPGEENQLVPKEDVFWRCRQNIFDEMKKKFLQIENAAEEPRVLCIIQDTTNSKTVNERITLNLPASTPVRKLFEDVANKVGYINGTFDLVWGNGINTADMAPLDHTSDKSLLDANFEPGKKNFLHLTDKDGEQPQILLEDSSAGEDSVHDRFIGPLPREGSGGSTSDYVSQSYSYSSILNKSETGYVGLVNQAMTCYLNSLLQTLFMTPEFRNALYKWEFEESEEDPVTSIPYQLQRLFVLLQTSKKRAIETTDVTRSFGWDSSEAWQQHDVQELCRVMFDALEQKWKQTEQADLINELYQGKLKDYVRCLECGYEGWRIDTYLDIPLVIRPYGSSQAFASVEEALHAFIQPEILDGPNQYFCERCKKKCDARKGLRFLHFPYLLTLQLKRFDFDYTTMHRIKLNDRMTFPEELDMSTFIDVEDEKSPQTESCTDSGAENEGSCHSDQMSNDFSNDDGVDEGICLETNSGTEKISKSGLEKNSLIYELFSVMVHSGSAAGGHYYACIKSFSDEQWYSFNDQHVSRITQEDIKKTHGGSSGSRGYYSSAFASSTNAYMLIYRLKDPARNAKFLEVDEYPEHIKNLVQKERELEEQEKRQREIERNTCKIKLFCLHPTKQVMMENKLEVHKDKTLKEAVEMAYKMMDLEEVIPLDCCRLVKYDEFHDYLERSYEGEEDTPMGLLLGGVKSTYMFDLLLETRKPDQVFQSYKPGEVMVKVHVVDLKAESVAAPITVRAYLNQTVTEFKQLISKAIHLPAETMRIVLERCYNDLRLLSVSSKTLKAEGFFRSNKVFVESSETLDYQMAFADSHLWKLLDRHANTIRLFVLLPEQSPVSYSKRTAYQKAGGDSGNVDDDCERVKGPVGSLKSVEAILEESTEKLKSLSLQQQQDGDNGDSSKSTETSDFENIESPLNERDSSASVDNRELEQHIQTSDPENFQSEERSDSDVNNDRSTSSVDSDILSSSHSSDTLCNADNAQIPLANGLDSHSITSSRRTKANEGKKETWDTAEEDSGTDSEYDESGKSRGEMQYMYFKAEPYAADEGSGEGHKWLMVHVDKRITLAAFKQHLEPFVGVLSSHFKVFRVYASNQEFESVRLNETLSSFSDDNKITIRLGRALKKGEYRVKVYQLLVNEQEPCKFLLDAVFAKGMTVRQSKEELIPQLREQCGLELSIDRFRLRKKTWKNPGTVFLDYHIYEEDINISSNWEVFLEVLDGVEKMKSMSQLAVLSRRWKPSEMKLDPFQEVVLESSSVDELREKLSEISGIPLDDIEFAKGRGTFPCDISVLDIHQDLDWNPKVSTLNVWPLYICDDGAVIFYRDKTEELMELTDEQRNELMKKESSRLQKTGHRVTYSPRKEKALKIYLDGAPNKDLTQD
Summary of the method: as §1

USP48 = target: T3, USP48 (UniProt Q86UV5)
T3 sequence (whole entry): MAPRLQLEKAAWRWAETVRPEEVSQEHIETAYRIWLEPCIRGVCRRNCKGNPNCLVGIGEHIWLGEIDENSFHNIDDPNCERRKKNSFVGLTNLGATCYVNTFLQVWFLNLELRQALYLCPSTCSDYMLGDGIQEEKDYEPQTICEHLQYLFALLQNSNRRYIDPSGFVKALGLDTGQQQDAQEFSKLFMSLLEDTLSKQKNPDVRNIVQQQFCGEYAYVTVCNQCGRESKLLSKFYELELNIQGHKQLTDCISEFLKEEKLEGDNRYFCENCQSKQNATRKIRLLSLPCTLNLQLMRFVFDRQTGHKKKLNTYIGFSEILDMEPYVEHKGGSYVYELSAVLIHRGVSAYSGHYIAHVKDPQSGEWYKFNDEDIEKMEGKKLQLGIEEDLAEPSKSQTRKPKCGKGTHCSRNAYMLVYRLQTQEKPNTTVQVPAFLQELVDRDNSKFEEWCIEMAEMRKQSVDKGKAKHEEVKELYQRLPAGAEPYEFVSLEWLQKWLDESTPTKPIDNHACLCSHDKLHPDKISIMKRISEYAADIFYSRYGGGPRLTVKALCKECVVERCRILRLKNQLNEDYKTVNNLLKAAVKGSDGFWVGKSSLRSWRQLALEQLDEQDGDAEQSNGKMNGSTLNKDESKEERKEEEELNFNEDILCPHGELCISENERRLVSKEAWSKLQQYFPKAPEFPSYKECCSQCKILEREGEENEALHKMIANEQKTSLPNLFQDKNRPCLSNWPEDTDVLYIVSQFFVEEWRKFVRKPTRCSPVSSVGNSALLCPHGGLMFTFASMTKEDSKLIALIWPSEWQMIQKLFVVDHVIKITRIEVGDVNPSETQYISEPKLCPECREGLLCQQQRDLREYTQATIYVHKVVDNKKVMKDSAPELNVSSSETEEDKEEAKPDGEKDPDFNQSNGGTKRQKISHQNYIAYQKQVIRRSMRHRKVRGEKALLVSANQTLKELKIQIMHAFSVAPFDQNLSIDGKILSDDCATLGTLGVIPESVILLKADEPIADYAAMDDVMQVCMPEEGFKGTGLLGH
Summary of the method: as §1

USP5 = target: T4, USP5 (UniProt P45974)
T4 sequence (whole entry): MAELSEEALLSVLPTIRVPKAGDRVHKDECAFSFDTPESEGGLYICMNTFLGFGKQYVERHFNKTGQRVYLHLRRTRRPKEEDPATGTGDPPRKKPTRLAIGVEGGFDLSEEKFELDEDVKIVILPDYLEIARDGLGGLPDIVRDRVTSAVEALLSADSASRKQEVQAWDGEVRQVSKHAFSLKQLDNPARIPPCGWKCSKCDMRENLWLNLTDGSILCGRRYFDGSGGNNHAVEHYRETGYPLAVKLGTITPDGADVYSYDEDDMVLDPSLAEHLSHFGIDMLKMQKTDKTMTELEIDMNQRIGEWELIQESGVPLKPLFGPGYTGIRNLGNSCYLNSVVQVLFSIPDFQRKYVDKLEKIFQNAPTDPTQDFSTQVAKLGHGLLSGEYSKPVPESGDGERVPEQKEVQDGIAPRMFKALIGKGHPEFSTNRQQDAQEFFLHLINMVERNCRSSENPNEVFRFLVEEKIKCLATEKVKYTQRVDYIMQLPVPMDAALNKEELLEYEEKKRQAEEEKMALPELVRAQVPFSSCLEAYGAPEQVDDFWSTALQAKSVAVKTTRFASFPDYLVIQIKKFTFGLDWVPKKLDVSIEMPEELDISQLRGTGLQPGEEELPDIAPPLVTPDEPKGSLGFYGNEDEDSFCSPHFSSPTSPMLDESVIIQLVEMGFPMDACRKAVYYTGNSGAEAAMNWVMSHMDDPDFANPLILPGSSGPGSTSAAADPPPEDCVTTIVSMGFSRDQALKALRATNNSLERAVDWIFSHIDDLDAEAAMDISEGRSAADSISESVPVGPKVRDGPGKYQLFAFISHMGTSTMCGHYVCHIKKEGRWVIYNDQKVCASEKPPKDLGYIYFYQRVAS
Summary of the method: as §1

USP54 = USP54 (UniProt Q70EL1)
Summary of the method: as §1

USP7 = USP7 (UniProt Q93009)
Chain of USP7 (Q93009 whole entry, looked up): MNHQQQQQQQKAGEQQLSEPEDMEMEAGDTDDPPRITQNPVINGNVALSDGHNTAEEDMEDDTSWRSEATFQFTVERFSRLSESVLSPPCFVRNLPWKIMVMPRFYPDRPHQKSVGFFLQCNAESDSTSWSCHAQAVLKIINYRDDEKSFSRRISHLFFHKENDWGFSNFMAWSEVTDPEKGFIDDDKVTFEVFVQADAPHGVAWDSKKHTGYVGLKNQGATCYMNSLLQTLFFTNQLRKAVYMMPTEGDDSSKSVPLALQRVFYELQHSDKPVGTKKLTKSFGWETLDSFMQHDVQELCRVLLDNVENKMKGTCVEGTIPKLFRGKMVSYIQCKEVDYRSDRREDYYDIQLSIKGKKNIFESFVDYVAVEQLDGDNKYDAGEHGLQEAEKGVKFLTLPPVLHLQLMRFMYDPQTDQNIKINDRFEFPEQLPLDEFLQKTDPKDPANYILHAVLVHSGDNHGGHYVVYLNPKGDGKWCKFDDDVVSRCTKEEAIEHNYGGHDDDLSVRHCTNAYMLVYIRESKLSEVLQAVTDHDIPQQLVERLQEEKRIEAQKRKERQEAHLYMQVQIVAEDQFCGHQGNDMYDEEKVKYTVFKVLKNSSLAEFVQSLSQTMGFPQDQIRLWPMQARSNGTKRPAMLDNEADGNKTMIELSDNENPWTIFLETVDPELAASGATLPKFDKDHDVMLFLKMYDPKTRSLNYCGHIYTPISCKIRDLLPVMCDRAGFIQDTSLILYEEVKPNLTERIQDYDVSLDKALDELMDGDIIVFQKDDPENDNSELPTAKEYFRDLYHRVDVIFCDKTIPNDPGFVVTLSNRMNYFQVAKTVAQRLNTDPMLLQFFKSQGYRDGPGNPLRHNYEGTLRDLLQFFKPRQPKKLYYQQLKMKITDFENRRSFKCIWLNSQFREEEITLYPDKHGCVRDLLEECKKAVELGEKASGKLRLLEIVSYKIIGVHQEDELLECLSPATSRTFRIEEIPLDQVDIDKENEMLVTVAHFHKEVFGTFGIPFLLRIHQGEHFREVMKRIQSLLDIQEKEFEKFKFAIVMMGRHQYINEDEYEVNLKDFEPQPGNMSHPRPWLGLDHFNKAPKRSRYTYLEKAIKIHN
Summary of the method: as §1

USP8 = target: T5, USP8 (UniProt P40818)
T5 sequence (whole entry): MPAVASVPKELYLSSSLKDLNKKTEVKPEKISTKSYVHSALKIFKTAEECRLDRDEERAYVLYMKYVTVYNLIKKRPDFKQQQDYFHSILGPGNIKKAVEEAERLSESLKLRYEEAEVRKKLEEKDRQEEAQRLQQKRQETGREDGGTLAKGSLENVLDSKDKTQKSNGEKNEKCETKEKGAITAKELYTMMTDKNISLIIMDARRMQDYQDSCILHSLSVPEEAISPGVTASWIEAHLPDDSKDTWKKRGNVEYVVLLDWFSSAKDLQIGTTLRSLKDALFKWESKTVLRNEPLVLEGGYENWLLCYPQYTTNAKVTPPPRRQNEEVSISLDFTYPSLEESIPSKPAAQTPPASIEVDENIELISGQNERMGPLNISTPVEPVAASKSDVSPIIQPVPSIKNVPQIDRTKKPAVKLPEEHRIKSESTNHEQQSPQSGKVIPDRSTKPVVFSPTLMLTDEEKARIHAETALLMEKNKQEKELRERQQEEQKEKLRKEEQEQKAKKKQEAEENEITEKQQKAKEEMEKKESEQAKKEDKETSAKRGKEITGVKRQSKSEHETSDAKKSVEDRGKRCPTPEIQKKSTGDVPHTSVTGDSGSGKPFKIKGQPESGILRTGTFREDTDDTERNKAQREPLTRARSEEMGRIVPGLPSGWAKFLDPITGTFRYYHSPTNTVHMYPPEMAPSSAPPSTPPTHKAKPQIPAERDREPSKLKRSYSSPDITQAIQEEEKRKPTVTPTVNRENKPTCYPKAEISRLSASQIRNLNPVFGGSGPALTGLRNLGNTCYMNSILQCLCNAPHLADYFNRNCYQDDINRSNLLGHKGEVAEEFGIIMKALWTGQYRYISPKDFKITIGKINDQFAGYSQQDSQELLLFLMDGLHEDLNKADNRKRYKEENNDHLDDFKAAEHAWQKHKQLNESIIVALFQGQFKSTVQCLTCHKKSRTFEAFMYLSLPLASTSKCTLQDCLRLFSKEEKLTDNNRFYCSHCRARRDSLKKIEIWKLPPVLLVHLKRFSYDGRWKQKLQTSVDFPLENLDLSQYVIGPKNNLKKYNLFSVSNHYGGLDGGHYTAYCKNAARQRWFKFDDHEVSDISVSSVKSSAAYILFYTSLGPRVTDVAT
Summary of the method: as §1

USP9X = USP9X (UniProt Q93008)
Chain of USP9X (Q93008 whole entry): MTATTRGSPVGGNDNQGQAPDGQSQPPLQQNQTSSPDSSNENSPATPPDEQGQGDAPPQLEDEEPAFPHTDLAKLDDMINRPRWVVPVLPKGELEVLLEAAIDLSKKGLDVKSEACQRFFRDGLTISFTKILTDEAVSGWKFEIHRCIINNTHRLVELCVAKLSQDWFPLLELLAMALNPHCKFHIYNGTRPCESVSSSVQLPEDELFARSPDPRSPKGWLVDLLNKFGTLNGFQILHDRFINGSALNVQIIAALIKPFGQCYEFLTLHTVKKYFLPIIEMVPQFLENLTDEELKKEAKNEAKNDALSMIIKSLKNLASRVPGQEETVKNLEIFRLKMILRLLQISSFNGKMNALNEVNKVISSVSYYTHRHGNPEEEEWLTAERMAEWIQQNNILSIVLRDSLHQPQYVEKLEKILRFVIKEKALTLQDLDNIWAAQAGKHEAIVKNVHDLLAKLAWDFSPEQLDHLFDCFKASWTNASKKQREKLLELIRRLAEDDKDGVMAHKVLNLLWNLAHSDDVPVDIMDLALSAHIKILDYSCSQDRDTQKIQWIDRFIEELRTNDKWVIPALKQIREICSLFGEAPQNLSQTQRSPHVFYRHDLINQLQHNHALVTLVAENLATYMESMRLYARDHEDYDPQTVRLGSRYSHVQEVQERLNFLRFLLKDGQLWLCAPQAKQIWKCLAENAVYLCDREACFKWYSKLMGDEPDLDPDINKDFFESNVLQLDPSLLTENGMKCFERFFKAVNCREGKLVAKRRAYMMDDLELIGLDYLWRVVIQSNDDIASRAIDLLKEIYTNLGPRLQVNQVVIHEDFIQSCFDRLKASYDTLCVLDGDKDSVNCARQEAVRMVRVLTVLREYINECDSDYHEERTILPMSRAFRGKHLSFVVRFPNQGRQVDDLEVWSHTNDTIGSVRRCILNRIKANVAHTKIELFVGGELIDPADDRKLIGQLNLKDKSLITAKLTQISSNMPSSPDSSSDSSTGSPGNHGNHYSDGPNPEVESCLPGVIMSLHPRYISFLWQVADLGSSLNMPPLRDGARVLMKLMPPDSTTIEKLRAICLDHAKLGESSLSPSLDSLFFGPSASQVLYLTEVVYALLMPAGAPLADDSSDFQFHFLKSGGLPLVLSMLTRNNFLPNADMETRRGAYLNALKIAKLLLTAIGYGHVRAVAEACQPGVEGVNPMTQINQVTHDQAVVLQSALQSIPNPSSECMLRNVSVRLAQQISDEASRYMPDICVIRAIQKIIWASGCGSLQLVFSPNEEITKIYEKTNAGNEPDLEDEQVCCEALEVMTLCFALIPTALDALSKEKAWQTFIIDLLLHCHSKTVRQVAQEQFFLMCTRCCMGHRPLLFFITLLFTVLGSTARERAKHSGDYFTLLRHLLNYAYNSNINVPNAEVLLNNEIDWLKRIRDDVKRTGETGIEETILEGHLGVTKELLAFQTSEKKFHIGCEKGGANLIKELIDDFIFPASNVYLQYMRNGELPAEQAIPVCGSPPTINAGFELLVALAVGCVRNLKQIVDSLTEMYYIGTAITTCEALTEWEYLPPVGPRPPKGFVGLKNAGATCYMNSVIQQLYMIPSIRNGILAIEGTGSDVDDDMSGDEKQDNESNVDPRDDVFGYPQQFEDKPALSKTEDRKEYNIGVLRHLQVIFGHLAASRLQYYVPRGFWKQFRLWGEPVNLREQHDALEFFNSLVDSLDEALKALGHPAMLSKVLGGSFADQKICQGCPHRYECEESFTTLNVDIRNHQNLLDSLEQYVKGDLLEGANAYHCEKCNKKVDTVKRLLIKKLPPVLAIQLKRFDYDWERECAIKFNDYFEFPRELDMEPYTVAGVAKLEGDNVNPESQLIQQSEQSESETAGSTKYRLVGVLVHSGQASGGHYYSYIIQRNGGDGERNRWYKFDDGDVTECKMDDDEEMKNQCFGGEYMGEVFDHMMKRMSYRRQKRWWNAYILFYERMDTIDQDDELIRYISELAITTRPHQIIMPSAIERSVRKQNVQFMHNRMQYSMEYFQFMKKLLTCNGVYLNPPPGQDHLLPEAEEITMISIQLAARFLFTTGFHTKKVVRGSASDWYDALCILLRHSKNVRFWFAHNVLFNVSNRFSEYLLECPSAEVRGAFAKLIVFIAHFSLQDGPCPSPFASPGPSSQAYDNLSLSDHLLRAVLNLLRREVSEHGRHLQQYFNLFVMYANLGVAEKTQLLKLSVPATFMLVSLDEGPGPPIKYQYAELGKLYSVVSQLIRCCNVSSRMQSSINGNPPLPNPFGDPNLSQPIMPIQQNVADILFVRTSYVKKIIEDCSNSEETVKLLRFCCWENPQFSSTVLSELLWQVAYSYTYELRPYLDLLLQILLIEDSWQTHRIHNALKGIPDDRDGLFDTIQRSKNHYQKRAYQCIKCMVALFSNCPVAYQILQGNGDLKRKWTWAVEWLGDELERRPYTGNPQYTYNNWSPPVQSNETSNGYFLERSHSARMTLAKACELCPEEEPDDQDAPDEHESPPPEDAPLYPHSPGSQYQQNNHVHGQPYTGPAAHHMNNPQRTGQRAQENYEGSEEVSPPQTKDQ
Summary of the method: as §1

UniProt O00487 = target: UniProt O00487
Chain of UniProt O00487 (O00487 whole entry): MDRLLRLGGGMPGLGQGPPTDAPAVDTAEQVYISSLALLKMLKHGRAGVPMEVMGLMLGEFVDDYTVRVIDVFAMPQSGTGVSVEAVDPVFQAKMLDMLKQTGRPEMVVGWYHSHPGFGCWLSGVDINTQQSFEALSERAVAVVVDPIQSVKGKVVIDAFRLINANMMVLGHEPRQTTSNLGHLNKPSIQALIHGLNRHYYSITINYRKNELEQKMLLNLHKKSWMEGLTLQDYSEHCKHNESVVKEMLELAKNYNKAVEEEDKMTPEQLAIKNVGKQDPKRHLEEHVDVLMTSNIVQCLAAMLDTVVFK
Summary of the method: as §1

Measured: log2 ratio of Biotin-Ahx-Ub-VS probe labelling

Cl.O=C(CCl)N[C@H]1C[C@@H](n2cccn2)C1
inactive: USP42 0.0882 | USP46 -0.00232 | USP47 0.175 | USP48 0.0582 | USP5 -0.126 | USP54 -0.186 | USP7 -0.218 | USP8 0.27 | USP9X -0.0582 | UniProt O00487 0.0109
